Experimental data from PubChem BioAssay (Tox21).
Inconclusive results are not listed. Values without a mark were called inactive. Calls come from the whole dose curve; as a rule, active = well fitted cell-killing curve with a large enough effect in the repeat runs; inconclusive = weak or mixed curves, or effect the other way; inactive = no such curve, though single readings can be large or run the other way.

Experiment: qHTS assay for small molecule activators of the heat shock response signaling pathway - cell viability counter screen (AID 743209); note: nearly all actives have a fitted effect of over 50% in size
Conditions: HSE-bla HeLa viability, CellTiter-Glo luminescence, 5 h; series mostly up to 62.6 µM; activity change, negative = cytotoxicity: at the top concentration
Text: U.S. Tox21 Program National Center for Advancing Translational Sciences [NCATS] NIH Chemical Genomics Center [NCGC] U.S. Environmental Protection Agency [EPA] National Institutes of Environmental Health Sciences [NIEHS] National Toxicology Program [NTP] U.S. Food and Drug Administration [FDA] Tox21 Assay Overview: Various chemicals, environmental and physiological stress conditions may lead to the activation of heat shock response/ unfolded protein response (HSR/UPR). There are three heat shock transcription factors (HSFs) (HSF-1, -2, and -4) mediating transcriptional regulation of the human HSR. To identify the compounds that activate HSR signaling, HSE-bla HeLa cell line (Invitrogen, Carlsbad, CA, USA) containing a beta-lactamase reporter gene under the control of the heat shock response elements was used to screen Tox21 10K compound library. The cytotoxicity of the Tox21 compound library against the HSE-bla HeLa cell line was tested in parallel by measuring the cell viability using CellTiter-Glo assay (Promega, Madison, WI) in the same wells.
Tox21 Assay Protocol Summary: The CellSensor HSE-bla HeLa cells (Invitrogen, Carlsbad, CA, USA) were dispensed at 1500 cells/6uL/well into 1536-well black wall/clear bottom plates using a Multidrop combi (Thermo Fisher Scientific, Waltham, MA) dispenser. After the assay plates were incubated at 37 C and 5% CO2 overnight, 23 nL of compounds dissolved in DMSO, positive controls or DMSO only was transferred to the assay plate by a Pintool station (Kalypsys, San Diego, CA). The plates were incubated at 37 C for 5 h. After 1 uL of LiveBLAzerTM B/G FRET substrate was added using a Flying Reagent Dispenser (FRD, Beckman Coulter, Indianapolis, IN, USA), the plates were incubated at room temperature for 2.5 h, and fluorescence intensity was measured by an Envision plate reader (PerkinElmer, Shelton, CT). For cell viability readout that measures cytotoxicity, 3 ul/well of CellTiter-Glo reagent was added into the assay plates using a FRD. After 30 min incubation at room temperature, the luminescence intensity in the plates was measured using a ViewLux (PerkinElmer) plate reader.
% is set by controls: 0 for no effect and ±100 for the full control effect.

Row | SMILES | activity change, negative = cytotoxicity
1 | CN1CCN(C(=O)C2CCCCC2)CC1 | 0.267%
2 | Cc1ccccc1OCC(=O)O | -2.02%
3 | CCOC(=O)CC | 2.12%
4 | Cc1ccccc1C#N | 0.568%
5 | CCCCCCCCCCCCCCCC(=O)OC | 9.32% [at 29.1 µM]
6 | CCOC(=O)CC(C(C)=O)C(C)=O | 2.35%
7 | Clc1cc(Cl)c(Cl)c(Cl)c1Cl | -4.14%
8 | CCO/C=C1\N=C(c2ccccc2)OC1=O | -3.94%
9 | COC(=O)c1cc(Cl)c(NC(C)=O)cc1OC | -6.92%
10 | COC(=O)N/N=C/c1c[n+]([O-])c2ccccc2[n+]1[O-] | -0.118%
11 | CCC(C)SSC(C)CC (stereo not given) | 0.128%
12 | CCCCCCCCCCCCCCCC/C=C/C1CC(=O)OC1=O (stereo not given) | -9.15%
13 | CNC(=O)c1c(I)c(NC(C)=O)c(I)c(C(=O)O)c1I | 2.61%
14 | Cc1cccc(N)n1 | 9.27% [at 81.1 µM]
15 | CC(C)C[P+](C)(CC(C)C)CC(C)C | 7.88% [at 81.1 µM]
16 | Cc1cc(=O)oc2cc(O[C@@H]3SC[C@@H](O)[C@H](O)[C@H]3O)ccc12 | -4.54%
17 | C=C(C)C(=O)OCCOC1CC2CC1C1C=CCC21 (stereo not given) | 0.14% [at 81.1 µM]
18 | CC1(C)CC(N)CC(C)(C)N1 | -4.77%
19 | CCCCOCCCC | 4.36%
20 | Cc1nnc(C(=O)NC(C)(C)c2nc(C(=O)NCc3ccc(F)cc3)c(O)c(=O)n2C)o1 | 0.347%

Row | SMILES | activity change, negative = cytotoxicity
21 | C=CCN1CCc2nc(N)sc2CC1 | 13.8%
22 | N#Cc1cc(NC(=O)C(=O)O)c(Cl)c(NC(=O)C(=O)O)c1 | 5.54%
23 | O=C1CCCc2c(O)cccc21 | -1.36%
24 | CC(O)CCCCn1c(=O)c2c(ncn2C)n(C)c1=O (stereo not given) | -12.2%
25 | CC(=O)OC1CCC(C(C)(C)C)CC1 (stereo not given) | -8.22%
26 | CC/C=C/CCCCCCCCCCOC(C)=O | -3.54%
27 | CC(C)(Sc1cc(C(C)(C)C)c(O)c(C(C)(C)C)c1)Sc1cc(C(C)(C)C)c(O)c(C(C)(C)C)c1 | -9.6%
28 | C[C@@H](CN1CC(=O)NC(=O)C1)N1CC(=O)NC(=O)C1 | 10.6%
29 | N#Cc1ccccc1C#N | -6.45%
30 | CC(C)CC(O)Cc1ccccc1 (stereo not given) | -0.67%
31 | CCCc1ncc(C(=O)O)s1 | 6.87%
32 | COC(=O)c1ccc(NC(C)=O)cc1OC | -4.9%
33 | CC(C)=CCC/C(C)=C\C#N | 6.89%
34 | C=CC(=O)OCC[N+](C)(C)C | -5.21% [at 81.1 µM]
35 | CC(C)(C)NCC(O)COc1cccc2c1CCC(=O)N2 (stereo not given) | 17.3%
36 | CCCC(=O)CC | -5.46% [at 81.1 µM]
37 | CCCCCCCCCCCCCCCCN(C)C | -2.6% [at 5.95 µM]
38 | CC(=O)SCC(CC(=O)c1ccc(C)cc1)C(=O)O (stereo not given) | 6.36%
39 | CC/C=C\CCOC(=O)c1ccccc1 | 6.34%
40 | CCCCC(CC)CCC(CC(C)C)OS(=O)(=O)O (stereo not given) | 2.32%
